Source: PubChem BioAssay (Center for Chemical Genomics, University of Michigan)
Only a selection was taken, and hits are over-represented in it overall.
Dicer processing: inhibitors of human Dicer processing of pre-microRNA; z-score at 25 µM; cat-ELCCA pre-miR-21 Dicer processing, chemiluminescence; hits give high values; actives 6% (n = 47,000); in the data active = z-score above about 3, passing the limit was not always enough;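 also: higher signal means more uncleaved substrate so more Dicer inhibition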
Large screens that a line does not name were inactive.

CCc1n(CC(O)COc2cccc(OC)c2)c2ccccc2[n+]1C (configuration not stated)	none
CC1CCN(c2ccc([N+](=O)[O-])c(Oc3nc4cc(Cl)ccc4s3)c2)CC1	none
O=C(NCc1cccnc1)c1cccc2c1OCCCO2	none
O=S(=O)(c1ccc(Sc2ccc(S(=O)(=O)N3CCCC3)cc2)cc1)N1CCCC1	none
COc1cc(C=Nc2ccc(S(=O)(=O)Nc3nc(C)cc(C)n3)cc2)cc(OC)c1OC	none
N#CCC(=O)N/N=C/c1ccc(Cl)cc1Cl	none
Cn1c(=O)c2c(nc(NCc3ccco3)n2C)n(C)c1=O	none
Cc1cc2ncc(-c3ccc(Cl)c(Cl)c3)nc2cc1C	none
CC(Oc1ccccc1-c1ccccc1)c1n[nH]c(=S)n1-c1ccccc1 (configuration not stated)	Dicer processing 3.34
O=c1[nH]cnc2c1cnn2-c1ccccc1	Dicer processing 3.6
OC(CNCc1ccc(Cl)cc1Cl)Cn1c(-c2ccc(F)cc2)cc2ccccc21 (configuration not stated)	none
NC(=O)c1ccc2c(c1)C1C=CCC1C(c1ccc(Cl)cc1)N2 (configuration not stated)	none
C1=CC2c3c(ccc4ccccc34)NC(c3ccccc3)C2C1 (configuration not stated)	none
c1ccc(OCc2nnc3sc(-c4ccccc4)nn23)cc1	none
C=CCNc1nc(-c2ccc(Cl)cc2)c(-c2ccccc2)s1	none
COC1=C(OC)C2(C=CC1=O)CC(C)(C)N=C2SC (configuration not stated)	none
NC(CCCP(=O)(O)O)C(=O)O (configuration not stated)	Dicer processing 3.21
Cc1nc(C)c(-c2cnc(NS(=O)(=O)c3ccc(Cl)cc3)nc2)s1	none
Cc1cc2n(n1)C(c1ccccc1O)Nc1ccccc1-2 (configuration not stated)	none
CCCCCOc1ccc(C2c3c(oc4ccccc4c3=O)C(=O)N2c2nccs2)cc1OC (configuration not stated)	none
N#CC1=C(N)Oc2c(ccc3ccccc23)C1c1ccc(Cl)cc1 (configuration not stated)	none
Cc1cc2n(n1)C(c1cccc(O)c1)Nc1c(C)cccc1-2 (configuration not stated)	Dicer processing 4.3
O=C1ON=C(c2ccccc2)C1C=C1CCCC1 (configuration not stated)	Dicer processing 4.2
COc1ccc(C2CC(=O)C3=C(C2)Nc2ccccc2NC3c2cccc(Br)c2)cc1 (configuration not stated)	none
COc1cc(-n2c(SCC(=O)c3ccc(Cl)cc3)nc3ccccc3c2=O)c(OC)cc1Cl	Dicer processing 3.82
CCOC(=O)C(NC(=O)c1ccco1)(Nc1ccccn1)C(F)(F)F (configuration not stated)	none
Cc1cc(C)c2c(c1)-c1cc(C)nn1C(c1cccc(O)c1O)N2 (configuration not stated)	Dicer processing 29.9
COc1ccc(-c2nn3c(-c4ccccc4Cl)nnc3s2)cc1	none
CCCCc1c(O)nc(SCCC(=O)O)[nH]c1=O	none
CCCCN1C(=O)C(O)(CC(=O)c2c(C)n[nH]c2C)c2cc(Br)ccc21 (configuration not stated)	none
C=CCn1c(Sc2c3c(c(C#N)c4nc5ccccc5n24)CCCC3)nnc1-c1ccccc1	none
COc1ccc(C2C(C#N)=C(N)Oc3cc(O)ccc32)cc1Br (configuration not stated)	none
Cn1nc(-c2ccc(Cl)cc2)cc1NC(=O)Nc1ccc(OCc2ccccc2)cc1	none
CCOC(=O)c1oc2ccccc2c1CO	none
Cc1ccnc(NC(c2cccc(F)c2)c2ccc3ccc(C)nc3c2O)c1 (configuration not stated)	Dicer processing 6.08
Cc1ccc2nc(C)cc(N3CCOCC3)c2c1	Dicer processing 4.42
O=C(O)c1ccc(-c2ccsc2)cc1	none
CSc1n[nH]c(NC(=O)c2ccc(C(C)(C)C)cc2)c1-c1ccccn1	none
O=C1CCC([N+](=O)[O-])C(c2ccc(OCc3ccccc3)cc2)N1 (configuration not stated)	none
Cc1cc(C(F)F)n2nc(C(=O)Nc3cnn(Cc4ccc(F)cc4)c3)nc2n1	none
CC(C)(C)c1oncc1C(=O)Oc1ccc([N+](=O)[O-])cc1	none
O=C1N=C(c2ccccc2)C(c2ccccc2)N1 (configuration not stated)	none
CSC1=C(C#N)C(c2ccc(C)cc2)CC(=O)N1 (configuration not stated)	none
Nc1ccc(Oc2ccccc2)cc1	Dicer processing 5
CCOC(=O)c1cnc2c(c(C)nn2C)c1N1CCC(n2cccc2)CC1	none
CNC(=S)NNC(=O)CSc1nnc(-c2ccc(C(C)(C)C)cc2)n1CCCOC	none
Cn1nc(C(C)(C)C)cc1NC(=O)Nc1cccc2ccccc12	none
CC1CCCCN1C(=O)c1nn2c(c1Cl)NC(c1ccco1)CC2C(F)(F)F (configuration not stated)	none
CCn1cnc2cc(NCc3ccco3)ccc21	none
CNC(=O)C(=O)c1c(-c2ccc(Br)cc2)[nH]c2ccccc12	none
Cc1cc(=O)n(-c2nc3ccccc3[nH]2)[nH]1	Dicer processing 4.29
CC1=C(C#N)C(c2ccc(C#Cc3ccccc3)s2)C2=C(CCCC2=O)N1 (configuration not stated)	none
CC(C)(C)c1cc(OS(=O)(=O)c2ccc(Cl)cc2)c(C(C)(C)C)cc1OS(=O)(=O)c1ccc(Cl)cc1	none
Cc1ccc(S(=O)(=O)NC2=NCN(Cc3cccnc3)CN2)cc1	Dicer processing 4.5
COC(=O)C1=NNC(C(=O)OC)=C2COCOCC12 (configuration not stated)	none
CCOC(=O)c1cc2nc(Nc3ccc(OC)cc3)sc2s1	Dicer processing 3.3
C=CCn1c2ccccc2c2nnc(SCC(=O)Nc3ncc([N+](=O)[O-])s3)nc21	none
O=S(=O)(Nc1nc2ccccc2nc1Nc1ccc(Cl)cc1)c1ccccc1	none
Cc1onc(-c2c(Cl)cccc2Cl)c1C(=O)Nc1cccc(F)c1C(=O)Nc1ccc(F)cc1	none
O=c1ccc(-c2ccc(F)cc2)nn1-c1ccc([N+](=O)[O-])cc1	none
CCOC(=O)CC(Sc1ccccc1N)c1cc(OC)c(OC)c(OC)c1 (configuration not stated)	none
OC1(c2ccc(F)cc2)Cc2ccccc2C2=NCCN21 (configuration not stated)	Dicer processing 5.6
COc1cccc(C2C3=C(CC(C)(C)CC3=O)Nc3ccc4ccccc4c32)c1OC (configuration not stated)	none
C/C(=N\O)C(C)(C)Nc1cc(C(F)(F)F)cc(C(F)(F)F)c1	none
CS/C(=C\C(=O)c1ccccc1)Nc1ccccc1Cl	none
COC(=O)c1ccc(C2c3c(oc4ccccc4c3=O)C(=O)N2c2ccc(C)cn2)cc1 (configuration not stated)	none
Nc1nc(-c2ccc(Cl)cc2)cs1	none
COc1cccc(N2CCn3c2nc2c3c(=O)n(CC(=O)O)c(=O)n2C)c1	none
CC1(C)CC(=O)C2=C(C1)N1C(=C(C#N)C2c2ccc3c(c2)OCO3)N=C(N)c2ccccc21 (configuration not stated)	none
O=C1CSC(=Nc2ccc(Cl)cc2)N1C(=O)c1ccccc1Cl	none
CCOc1cc(C2C(C#N)=C(N)Oc3c2c(C)nn3-c2ccccc2)ccc1O (configuration not stated)	none
